Shiga inhibitor: Shiga toxin inhibition. Vero cells, Shiga toxin protein synthesis inhibition reporter. 290,000 compounds, 9.2% hits. inhibition, % at 38.7 µM; in the data active = inhibition mostly above about 28%, no sharp cut-off; inactive = mostly below about 43%; also: 0% is about no effect
CHX counter: affects cycloheximide protein synthesis inhibition readout, counter-screen | AID 2314 | 300,000 compounds, 12% hits | cell reporter, cycloheximide protein synthesis inhibition counterscreen | max response, %; in the data active = max response mostly above about 13%, no sharp cut-off; inactive = mostly below about 14%; also: read at 38.3 µM for the half of the compounds with a filed dose; 0% is about no effect
LmPK inhibitor: blocks Leishmania mexicana pyruvate kinase activity. purified LmPK, Kinase-Glo ATP luminescence, 1 h. Potency, µM (titrated, usually from 57.5 µM), for the others: at the top dose activity change, negative = inhibition, hits mostly inhibitors. 290,000 compounds, 0.37% hits; also: potency is read from the fitted curve at half-maximal effect; % is scaled to controls: 0 for no effect and ±100 for the full control effect
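Pyruvate kinase activity monitored as ATP production (luciferase luminescence). Conditions: 0.1 nM enzyme, 0.5 mM PEP, 0.1 mM ADP, 1 h, RT; normalized against uninhibited and no-enzyme wells.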
Sm TGR inh: S. mansoni TGR enzyme inhibition; purified TGR, DTNB reduction, TNB absorbance 405 nm; Potency, µM (titrated, usually from 114 µM), for the others: at the highest dose activity change, negative = inhibition, actives largely listed as inhibitors; 360,000 compounds, 3% hits; AID 485364; also: potency is read from the fitted curve at half-maximal effect; % is scaled to controls: 0 for no effect and ±100 for the full control effect; nearly all actives have a fitted effect of over 60% in size
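TGR 20 nM + NADPH 100 uM (dispensed conc.), cpd preinc 15 min RT; start with NADPH (500 uM addition) then DTNB (15 mM addition). Kinetic TNB absorbance, 405 nm filter. Four-parameter Hill fit across titration.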
FBPA Giardia inh: blocks Giardia fructose-bisphosphate aldolase activity; A8B2U2; purified Giardia FBPA; Potency, µM (doses to about 59.6 µM), for the others: at the top dose activity, negative = inhibition, most hits filed as inhibitors; 290,000 compounds, 0.71% hits; AID 2451; also: potency is read from the fitted curve at half-maximal effect; % is scaled to controls: 0 for no effect and ±100 for the full control effect; nearly all actives have a fitted effect of over 55% in size
Target sequence (A8B2U2 whole entry, looked up): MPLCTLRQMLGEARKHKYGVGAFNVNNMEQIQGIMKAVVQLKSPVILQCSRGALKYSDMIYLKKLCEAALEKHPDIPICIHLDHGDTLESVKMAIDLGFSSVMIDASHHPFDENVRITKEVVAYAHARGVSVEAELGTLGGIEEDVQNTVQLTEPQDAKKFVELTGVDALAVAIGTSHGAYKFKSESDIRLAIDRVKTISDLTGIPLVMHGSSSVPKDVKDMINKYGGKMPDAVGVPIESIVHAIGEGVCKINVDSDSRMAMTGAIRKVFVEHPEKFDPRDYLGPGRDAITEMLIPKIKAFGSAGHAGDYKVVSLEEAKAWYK
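Giardia FBPA (40 nM reagent) was preincubated 10 min at RT with compound (up to 57.5 uM final), then substrate plus GAPDH/TPI/NAD/arsenate coupling system with diaphorase/resazurin was added; resorufin fluorescence (525/598 nm) was read after 20 min.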
Tb PYK inh: blocks Trypanosoma brucei pyruvate kinase. Q57TT1. TbPYK enzyme, Kinase-Glo Plus ATP luminescence, 45 min. Potency, µM (top dose mostly 76.8 µM), for the others: top-dose activity, negative = inhibition, usual class: inhibitors. 410,000 compounds, 0.12% hits. AID 624173; also: potency is read from the fitted curve at half-maximal effect; % is scaled to controls: 0 for no effect and ±100 for the full control effect; nearly all actives have a fitted effect of over 50% in size
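TbPYK + substrate in 50 mM TEA pH 7.2, 100 mM KCl, 10 mM MgCl2, 0.05% BSA, 0.01% Tween-20; cpd pinned; ADP 130 uM final; 45 min RT; Kinase-Glo Plus 10 min; luminescence endpoint.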
Starred values were filed as active, the others as inactive; u = inconclusive; x = no result given; ! = not confirmed by another sample; [ ] = dose if it differs, or a comment. The full list was thinned out, with hits kept by preference. Unless noted, calls follow the shape of the dose curve; as a rule, active = well fitted curve in the direction sought with a large enough effect; inconclusive = small, poorly fitted or top-dose-only effect, or another doubt; inactive = no such curve, though single readings can be large; an effect the other way counts as inactive or inconclusive.

SMILES	Shiga inhibitor	CHX counter	LmPK inhibitor	Sm TGR inh	FBPA Giardia inh	Tb PYK inh
N#C/C(=C/c1ccc(-c2cc(C(=O)O)cc(C(=O)O)c2)o1)c1nc2ccccc2s1	-1	8	12%	-15%	3%	x
NC(=O)[C@@H]1[C@@H]2C(=O)N(c3ccc(F)cc3)C(=O)[C@@H]2[C@H]2C=Cc3ccccc3N21	-6	-4	-6%	32µM*	u	-17%
Cc1ccc(NC(=O)CNS(=O)(=O)c2cccs2)cc1F	79*	80*	7%	1%	-4%	-15%
O=C(Nc1ncc(S(=O)(=O)c2ccc([N+](=O)[O-])cc2)s1)c1cccnc1	5	2	9%	28µM*	19%	-5%
COc1ccc(S(=O)(=O)Nc2cccc3c2O[C@@H](CN(C)Cc2ccc(C(=O)O)cc2)[C@@H](C)CN([C@H](C)CO)C3=O)cc1	x	x	x	x	x	-4%
Cc1ccc(NCc2ccco2)cc1C	70*	27*	-15%	-9%	u	-6%
CCCOc1ccc(CSc2ncn[nH]2)cc1	68*	30*	-2%	6%	-17%	u
CC(=O)C1=CCC(c2cccc(Cl)c2)N(S(=O)(=O)c2ccc(C)cc2)C1 (stereo not drawn)	x	x	x	x	x	-3%
Cc1ccc(/C=C2\SC(=S)N(CCC(=O)NCCCN3CCOCC3)C2=O)cc1	25	14	1%	-4%	-3%	2%
CCC1CN2CCC1CC2C(O)c1ccnc2ccccc12 (stereo not drawn)	x	x	x	x	2%	x
COC(=O)C1=C(C(=O)OC)[C@@H]2N(Cc3ccccc3)c3ccccc3[C@@]23C[C@@H](C(=O)OC)N(S(=O)(=O)c2ccc(Br)cc2)C3=N1	x	x	-4%[11.5 µM]	x	0%[12.9 µM]	x
COCCNC(=O)c1ccc(CS(=O)(=O)c2ccc(C)cc2)o1	-19	-2	1%	35µM*	4%	4%
S=C(NCCc1ccccc1)NC1CCCCCC1	73*	51*	0%	0%	-4%	-2%
CC(/C=N/Nc1nnc(C)c(=O)[nH]1)=C\c1ccccc1	81*	26*	4%	5%	-5%	-8%
Cc1ccc(NC(=O)Cc2ccccc2)cc1S(=O)(=O)N1CCOCC1	x	x	x	x	x	2%
COc1ccc(C(=O)N2CCN(c3ccc(C(C)=O)cc3)CC2)cc1S(=O)(=O)N1CCCC1	x	x	x	x	x	6%
O=C(Cc1c[nH]c2ccccc12)NCc1ccc2c(c1)OCO2	16	19*	4%	-17%	2%	2%
COc1ccc(N2CCN(CCCNC(=O)c3nnc(Cc4ccccc4Cl)o3)CC2)cc1	x	x	x	5%	x	-6%
CNS(=O)(=O)c1cccc(C(=O)OCC(=O)NCc2ccccc2)c1	-18	0	3%	-6%	10%	5%
Nc1ccccc1C(=O)N1CCc2ccccc21	69*	26*	-7%	0%	6%	5%
CCCCC(=O)Nc1cccc(-c2csc(-c3ccccc3)n2)c1	61*	12	2%	1%	-2%	-5%
CC(=O)c1cnc2nc(SCc3ccccc3)nn2c1C	47*	35*	-1%	2%	7%	-7%
N/C(=N\OC(=O)C12CC3CC(CC(C3)C1)C2)c1ccncc1	28	7	0%	-1%	3%	4%
COc1ccccc1NC(=O)Nc1ccc(C)cn1	23	10	-3%	-9%	0%	3%
CCCNC(=O)CCn1nc(-c2ccc(C)cc2)c2ccccc2c1=O	7	-1	1%	10%	5%	0%
SMILES	Shiga inhibitor	CHX counter	LmPK inhibitor	Sm TGR inh	FBPA Giardia inh	Tb PYK inh
Cc1cccc(C)c1OCC(=O)Nc1ccc(Cl)cc1C(=O)c1ccccc1	x	x	x	3%	x	1%
C/C(=N\Nc1ccc(C)c(Cl)c1)c1ccncc1	39	30*	0%	-28%	-20%	0%
COC(=O)c1c(NC(=O)C2C3CCC(C3)C2C(=O)O)sc2c1CCCCC2 (stereo not drawn)	51*	13	2%	x	23%	0%
CC(C)CN(C(=O)COC(=O)CSc1ccc([N+](=O)[O-])cc1)C1CCS(=O)(=O)C1 (stereo not drawn)	x	x	x	-3%	x	-14%
Cc1ccc(-c2csc(NC(=O)/C=C/c3ccco3)c2C(=O)O)cc1	86*	36*	-13%	x	u	-19%
CC(=O)c1sc(N/N=C\c2ccccc2O)nc1C	40	30*	0%	-5%[57.1 µM]	-3%	-14%
Cc1ccc(C(C(=O)NC2CCCC2)N(Cc2cccnc2)C(=O)c2snc(C(N)=O)c2N)o1 (stereo not drawn)	21	-1	-1%	45µM*	-4%	3%
COc1ccc(C(=O)/C=C/Nc2cc(C)ccn2)cc1	38	29*	13µM*	22%	-8%	-27%
CC(=O)N1CCCc2cc(S(=O)(=O)N3CCCC(C(=O)Nc4cccc(Cl)c4C)C3)ccc21 (stereo not drawn)	x	x	x	8%	x	-6%
C/C(=N\Nc1nc2ccccc2[nH]1)c1ccc(N2CCOCC2)cc1	61*	40*	0%	0%	-4%	3%
O=c1cc(CSc2nnc(-c3ccccc3)o2)c2ccccc2[nH]1	5	10*	2%	7%	-1%	-3%
O=C(Nc1cccc(F)c1)Nc1cnccn1	11	8	-7%	0%	x	-4%
CC(C)(C)n1cc(C(=O)c2ccccc2OCCCF)cn1	-4	-2	0%	8%	-2%	1%
Cc1ccc(CSCC(=O)N(C)CC(=O)Nc2ccc(Br)cc2C)cc1	x	x	x	50µM*	x	1%
CCc1ccccc1NC(=O)CSc1nnc(CC)c(CC)n1	x	x	x	-1%	x	-3%[15.4 µM]
O=C(Nc1ccc(Br)c(Cl)c1)c1ccco1	76*	41*	-8%	-2%	-6%	-4%
COc1ccc(-n2ncc(C(=O)Nc3cccc(C(F)(F)F)c3)c2C2CCN(C(=O)OC(C)(C)C)CC2)cc1	x	x	x	12%	x	-7%[15.4 µM]
COc1ccccc1CC(=O)Nc1ccc(-c2noc(COc3ccc(Br)cc3)n2)cc1	-14	3	6%	7%	-4%	-6%
CSc1ncc(-c2ccc(Cl)cc2)[nH]1	76*	45*	-8%	26%	-1%	0%
CCOc1ccc(C2C(=O)N(C3CCCCC3)CC(=O)N2CCc2ccccc2)cc1OC (stereo not drawn)	x	x	x	-5%	x	-4%
COc1cccc(-n2ccnc2SCC(=O)Nc2nccs2)c1	42	21*	2%	14%	2%	-7%
COc1ccc(C2=NOC(CNC(=S)N3CCOCC3)C2)cc1 (stereo not drawn)	57*	34*	5%	17%	2%	4%
Cc1ccc(NC(=O)Cn2c(=O)n(Cc3ccc4c(c3)OCO4)c(=O)c3oc4ccccc4c32)cc1C	x	x	x	-6%	x	-4%
Cc1cccn2c(=O)c3cc(C(=O)NCCN4CCOCC4)n(C)c3nc12	59*	37*	-2%	0%	x	0%
CC(=O)Nc1ccc(/C=C/c2noc(-c3ccccc3O)n2)cc1	54*	21	0%	-20%	4%	7%
Cc1cc[n+](CC(=O)c2cccs2)cc1	26	1	4%	-7%	-1%	-4%
CSc1ccc(NC(=O)Nc2cc(C)ccn2)cc1	171*	55*	0%	3%	6%	0%
Cc1[nH]c2ccccc2c1C(=O)C(=O)N1CCN(C(=O)c2ccco2)CC1	4	0	1%	u	1%	-1%
CC(C)C[C@H](NC(=O)[C@H](CO)NC(=O)[C@@H]1CCCN1C(=O)[C@H](Cc1ccc(O)cc1)NC(=O)[C@H](CC(C)C)NC(=O)[C@H](CC(C)C)NC(=O)[C@@H]1CCCN1C(=O)[C@@H](NC(=O)[C@H](CO)NC(=O)[C@H](CO)NC(=O)[C@H](CO)NC(=O)[C@H](CO)NC(=O)[C@@H]1CCCN1C(=O)[C@@H](NC(=O)[C@@H](N)CO)C(C)C)[C@@H](C)O)C(=O)N[C@@H](C)C(=O)N[C@@H](CC(C)C)C(=O)N1CCC[C@H]1C(=O)N[C@@H](C)C(=O)N1CCC[C@H]1C(=O)O	4	-3	x	x	-5%	x
CC(NC(=O)CCc1nnc(-c2ccccc2)o1)c1ccccc1 (stereo not drawn)	124*	35*	-4%	7%[57.1 µM]	4%	4%

Source: PubChem (National Center for Advancing Translational Sciences (NCATS))
